# Screening results (PubChem)
# The sample as a whole holds a higher share of hits than the screen did.
# IDE exosite FP: displaces the probe from the exo-site of human IDE. purified IDE, FL-6b probe fluorescence polarization; active compounds read low. actives 6.3% (n = 17,000). AID 1259349. z-score at 20 µM;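 active = z-score of -3 or lower, meaning strong loss of probe binding signal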;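 note: His-tagged human IDE residues 42-1019 made in E. coli with 30 nM FL-6b probe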
# Target sequence (P14735 42-1019 limits assumed): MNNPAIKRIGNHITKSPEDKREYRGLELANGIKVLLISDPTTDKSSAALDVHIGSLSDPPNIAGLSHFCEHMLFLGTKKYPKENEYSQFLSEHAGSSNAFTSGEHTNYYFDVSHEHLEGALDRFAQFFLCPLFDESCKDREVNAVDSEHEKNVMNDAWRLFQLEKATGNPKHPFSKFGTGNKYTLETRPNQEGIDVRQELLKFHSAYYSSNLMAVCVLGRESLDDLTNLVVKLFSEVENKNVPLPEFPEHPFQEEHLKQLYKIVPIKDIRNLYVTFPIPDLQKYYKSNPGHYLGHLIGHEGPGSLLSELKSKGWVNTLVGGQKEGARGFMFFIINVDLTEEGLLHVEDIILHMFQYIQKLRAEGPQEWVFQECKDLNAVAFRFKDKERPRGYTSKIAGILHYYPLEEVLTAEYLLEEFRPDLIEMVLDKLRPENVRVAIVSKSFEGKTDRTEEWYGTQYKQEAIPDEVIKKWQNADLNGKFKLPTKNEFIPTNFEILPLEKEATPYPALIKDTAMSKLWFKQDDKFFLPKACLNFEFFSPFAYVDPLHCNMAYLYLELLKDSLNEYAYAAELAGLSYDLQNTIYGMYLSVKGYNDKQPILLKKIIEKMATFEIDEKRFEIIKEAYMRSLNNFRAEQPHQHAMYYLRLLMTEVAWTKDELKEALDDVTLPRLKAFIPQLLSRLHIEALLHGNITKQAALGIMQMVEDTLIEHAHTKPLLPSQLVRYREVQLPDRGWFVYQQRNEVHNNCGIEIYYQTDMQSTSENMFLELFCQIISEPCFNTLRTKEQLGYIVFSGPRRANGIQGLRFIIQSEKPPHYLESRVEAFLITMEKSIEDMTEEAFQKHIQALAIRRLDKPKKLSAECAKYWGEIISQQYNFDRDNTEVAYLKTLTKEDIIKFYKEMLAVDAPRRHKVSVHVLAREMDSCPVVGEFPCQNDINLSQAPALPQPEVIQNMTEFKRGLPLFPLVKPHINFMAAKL
# Numbers without * were called inactive; ! = not confirmed by another sample.
SMILES,IDE exosite FP
Cc1ccccc1-c1ccc([C@H]2[C@@H](CO)N3C(=O)CN(C(=O)c4ccc(F)cc4)C[C@@H]23)cc1,-0.95
COc1ccc(-c2ccc([C@@H]3[C@H](CO)N4CCCCN(C(=O)c5ccc(F)cc5)C[C@@H]34)cc2)cc1,0.56
N#C[C@@H]1[C@H](c2ccccc2C2=CCCC2)[C@H](CO)N1C(=O)CN1CCOCC1,1.3
O=C(Nc1ccc(F)cc1)N1CC(=O)N2[C@H](C1)[C@@H](c1ccc(-c3ccccc3)cc1)[C@@H]2CO,0.75
Cn1cnc(S(=O)(=O)N2CCCCN3[C@H](CO)[C@H](c4ccc(-c5ccccc5F)cc4)[C@H]3C2)c1,-4.6*
Cn1cnc(S(=O)(=O)N2CCCCN3[C@H](CO)[C@H](c4ccc(-c5ccc(F)cc5)cc4)[C@H]3C2)c1,1
O=C(C1CCOCC1)N1CC(=O)N2[C@@H](CO)[C@H](c3ccc(-c4ccccc4F)cc3)[C@@H]2C1,-1.1
Cn1cnc(CCNC(=O)C[C@@H]2CC[C@H]3[C@@H](COC[C@H](O)CN3C(=O)Nc3ccc(C(F)(F)F)cc3)O2)c1,2.5
O=C(C1CC1)N1CC(=O)N2[C@@H](CO)[C@H](c3ccc(C#CCc4ccccc4)cc3)[C@@H]2C1,-0.59
CCC(=O)N1CCCCN2[C@@H](CO)[C@@H](c3ccc(-c4cccnc4)cc3)[C@@H]2C1,0.016
CN1CCN(C(=O)C[C@H]2CC[C@H]3[C@@H](COc4ccc(NC(=O)C5CCOCC5)cc4C(=O)N3C)O2)CC1,0.27
OC[C@H]1[C@H](c2ccc(-c3cccnc3)cc2)[C@@H]2CN(Cc3ccccn3)CCCCN12,-1.7
O=C(NC[C@@H]1N[C@@H](CO)[C@H]1c1ccccc1)C1CCC1,2.5
O=C(c1cccnc1)N1CCCCN2[C@@H](CO)[C@H](c3ccc(C#Cc4cccnc4)cc3)[C@@H]2C1,0.61
CCS(=O)(=O)N1CCCCN2[C@H](CO)[C@@H](c3ccc(C#Cc4ccccc4OC)cc3)[C@H]2C1,-6.5*
CCCNC(=O)N1[C@H](CO)[C@@H](c2ccc(-c3cccnc3)cc2)[C@@H]1C#N,1.2
O=C(Cc1ccccn1)N1CC(=O)N2[C@H](CO)[C@@H](c3ccc(C#CC4CCCCC4)cc3)[C@H]2C1,-0.35
CN1[C@H](C(=O)N2CCc3ccccc3C2)[C@@H](CO)[C@@H]2Cn3c(ccc(-c4cccnc4)c3=O)[C@@H]21,0.11
N#C[C@H]1[C@@H](c2ccccc2C2=CCCC2)[C@H](CO)N1C(=O)C1CCC1,2.1
O=C(c1ccccc1)N1CC(=O)N2[C@H](CO)[C@H](c3ccc(/C=C/c4ccccc4)cc3)[C@H]2C1,-8.4*
COc1cccc(-c2ccc([C@H]3[C@@H](CO)N4C(=O)CN(C(=O)c5cccnc5)C[C@H]34)cc2)c1,-4.9*
C/C=C/c1ccc([C@@H]2[C@H]3CN(C(=O)c4cnccn4)CC(=O)N3[C@H]2CO)cc1,1.4
CO[C@@H]1CN(C)C(=O)c2ccc(NC(=O)c3nc4ccccc4s3)cc2OC[C@@H](C)N(Cc2cccnc2)C[C@@H]1C,0.012
CCC(=O)N1CC(=O)N2[C@H](C1)[C@@H](c1ccc(C#Cc3cccnc3)cc1)[C@@H]2CO,-1
COc1cccc(C#Cc2ccc([C@@H]3[C@@H](CO)N(C(=O)C4CCOCC4)[C@H]3C#N)cc2)c1,-1.1
SMILES,IDE exosite FP
O=C(NC1CCCC1)N1CC(=O)N2[C@H](CO)[C@@H](c3ccc(/C=C/c4ccccc4)cc3)[C@H]2C1,-9.5*
O=S(=O)(c1ccc(F)cc1)N1CCCCN2[C@H](CO)[C@@H](c3ccc(-c4cncnc4)cc3)[C@@H]2C1,-0.44
COc1ccccc1-c1ccc([C@H]2[C@@H](C#N)N(C(=O)C3CCC3)[C@H]2CO)cc1,-5*
CN(C)C(=O)c1ccc(-c2ccc([C@@H]3[C@H](C#N)N(C(=O)Cc4ccccn4)[C@H]3CO)cc2)cc1,-0.6
O=C(CC(F)(F)F)N1C[C@@H]2[C@H](c3ccccc31)[C@H](CO)N2Cc1cccnc1,1.9
COc1ccc(NC(=O)N2C[C@H]3[C@@H](c4ccccc42)[C@@H](CO)N3Cc2ccccn2)cc1,2.2
C[C@@H]1CN([C@@H](C)CO)C(=O)Cc2cc(NS(=O)(=O)c3ccc(F)cc3)ccc2O[C@H]1CN(C)Cc1ccncc1,1.4
O=C(c1cccc(F)c1)N1CC(=O)N2[C@@H](CO)[C@@H](c3ccc(C#Cc4ccc(F)cc4)cc3)[C@@H]2C1,-0.9
COc1cccc(-c2ccc3n(c2=O)C[C@H]2[C@H](CO)[C@@H](C(=O)NC4Cc5ccccc5C4)N[C@@H]32)c1,0.03
COCC#Cc1ccc([C@@H]2[C@H]3CN(Cc4cccnc4)CCCCN3[C@H]2CO)cc1,0.11
Cc1noc(C)c1S(=O)(=O)N(C)C[C@H]1OCCCC[C@@H](C)Oc2ccc(NS(=O)(=O)c3cn(C)cn3)cc2C(=O)N([C@H](C)CO)C[C@@H]1C,-0.11
Cc1ccccc1-c1ccc(C2[C@@H]3CN(C(=O)c4cnccn4)C[C@H]2N3)cc1 (stereo partly drawn),-20*!
CN(C)CCCNC(=O)[C@@H]1[C@@H](CO)[C@@H]2Cn3c(ccc(-c4cccnc4)c3=O)[C@H]1N2C(=O)CC1CC1,0.31
CCC(=O)N1CCCCN2[C@H](C1)[C@@H](c1ccc(C#Cc3cccnc3)cc1)[C@@H]2CO,-2.4
Cc1ccccc1-c1ccc([C@@H]2[C@@H](CO)N3C(=O)CN(C(=O)c4cccnc4)C[C@H]23)cc1,-3
